This is an account of results in PubChem BioAssay AID2330 (Broad Institute, 2010).

The campaign covered roughly 37,000 compounds. About 2,800 (7.6%) were called active. Not shown: some 1% with an inconclusive outcome. The sample holds actives, similar compounds and a random draw of the others, so the mix is not that of the screen. Values without a mark were called inactive. No stated cut-off is given here; in the data, active means inhibition above about 80%; inconclusive means no clear call, values can overlap the other calls; inactive means below that.

The nature of this assay: NOMO-1 AML cell viability reduction, primary screen, STK33 inhibitor project, CellTiter-Glo luminescence (AID 2330). The conditions noted are these: NOMO-1 AML viability, 72 h, hits give high values, concentration not given here. (In general: In ATP-based viability assays light output follows the ATP content of the culture.)
As for `O=C(CSc1ncnc2sc3c(c12)CCCC3)Nc1ccc(F)c(Cl)c1`, the inhibition (usually the relative decrease from the control value, in per cent) was -1.63%.

With `C[C@@H]1CN([C@H](C)CO)C(=O)c2cccc(NC(=O)NC3CCCCC3)c2O[C@@H]1CN(C)CC1CCCCC1`, the inhibition was -0.946%.

Take `Oc1cc(O)c2c(c1)OC(c1ccc(O)c(O)c1)C(O)C2` (stereo not given): the inhibition was 6.96%.

Regarding `CC(=O)c1cccc(NC(=O)CN(c2ccc(F)c(Cl)c2)S(C)(=O)=O)c1`, the inhibition is 13.8%.

`Cc1cc(C(=O)Nc2cccc3c2O[C@@H](CN(C)Cc2ccc(C(=O)Nc4ccccc4N)cc2)[C@H](C)CN([C@@H](C)CO)C3=O)n(C)n1`: the inhibition is 89.1% (active).

Turning to `Cc1ccccc1OCC(=O)Nc1cc(-c2nc3ccccc3s2)c(Cl)cc1Cl`, the inhibition is 6.92%.

`Cc1ccc(-c2nc(S(=O)(=O)c3ccc(Br)cc3)c(SCC(N)=O)o2)cc1`: the inhibition is 11.1%.

As to `COc1cc(OC)cc(C2C(C#N)=C(N)OC(N)=C2C#N)c1`, the inhibition was 38.6%.

As for `COc1ccc(NC(=O)N(C)C[C@H]2Oc3ccc(NC(=O)NC(C)C)cc3CC(=O)N([C@H](C)CO)C[C@H]2C)cc1`, the inhibition is 3.6%.

With `COC(=O)c1cc(OC)c(OC)cc1NC(=O)COc1ccc(Cl)cc1`, the inhibition was 15.1%.

As to `COC(=O)c1ccc(NC(=O)CN(c2ccc(C)c(Cl)c2)S(C)(=O)=O)cc1`, the inhibition is -3.13%.

For `N#C/C(=C\c1ccc(O)c(O)c1)C(N)=O`, the inhibition was 44.4%.

With `COc1cc(O[C@@H]2O[C@H](CO[C@H]3OC[C@](O)(COC(=O)c4ccc(O)c(OC)c4)[C@H]3O)[C@@H](O)[C@H](O)[C@H]2O)ccc1O`, the inhibition was 120% (active).

Take `O=C1C2=C(Nc3ccccc3S(=O)(=O)C2c2ccc(Cl)cc2)c2ccccc21` (stereo not given): the inhibition was 121% (active).

Consider `COC(=O)c1cc(C)sc1NC(=S)Nc1ncn(Cc2ccc(F)cc2Cl)n1`, for which the inhibition is 109% (active).

As for `C[C@@H]1CN([C@@H](C)CO)C(=O)c2cc(NC(=O)Nc3cccc4ccccc34)ccc2O[C@H]1CN(C)Cc1ccc(Oc2ccccc2)cc1`, the inhibition was 115% (active).

In the case of `C[C@@H]1CN([C@@H](C)CO)C(=O)Cc2cc(NC(=O)Nc3ccc4c(c3)OCO4)ccc2O[C@@H]1CN(C)CC1CCCCC1`, the inhibition was 88.2% (active).

Turning to `Cc1nnc(SCC(=O)Nc2cc(Cl)ccc2C)s1`, the inhibition was 22.1%.

Take `COc1ccc(NC(=O)N(C)C[C@@H]2Oc3ccc(NS(C)(=O)=O)cc3C(=O)N([C@@H](C)CO)C[C@@H]2C)cc1`: the inhibition is 22.3%.

As for `COC(=O)C1=CO[C@@H](O[C@@H]2O[C@H](CO)[C@@H](O)[C@H](O)[C@H]2O)[C@@H]2[C@@](C)(O)[C@@H](OC(=O)/C=C/c3ccc(OC)c(OC)c3)C[C@]12O`, the inhibition was 11.5%.

On to `C[C@@H]1CN([C@H](C)CO)C(=O)Cc2cc(NC(=O)Nc3ccc(F)cc3)ccc2O[C@@H]1CN(C)C(=O)Nc1ccc2c(c1)OCO2`, for which the inhibition is 10.5%.

Consider `S=c1nc2c(cnn2-c2ccccc2)c(Nc2ccccc2)[nH]1`, for which the inhibition is 12%.

For `COc1ccc(NC(=O)Nc2ccc3c(c2)C(=O)N([C@H](C)CO)C[C@H](C)[C@@H](CN(C)C(=O)NC2CCCCC2)OCCCC[C@@H](C)O3)cc1`, the inhibition was -9.45%.

With `C=C1C(=O)O[C@H]2C3=C(C)C[C@H](OC(C)=O)C[C@]3(C)CC[C@@H]12`, the inhibition is 122% (active).

On to `CC(=O)Nc1ccc(Nc2c3c4c(cccc4[nH]c2=O)C(=O)c2ccccc2-3)cc1`, for which the inhibition is 115% (active).

Consider `O=C(CS(=O)(=O)Cc1ccccc1)Nc1cccnc1`, for which the inhibition is 4.64%.

Take `Cc1nnc(SCc2ccc(C(=O)c3ccc(Cl)cc3)o2)n1-c1ccccc1`: the inhibition was -16.2%.

On to `COc1ccc(NC(=O)N(C)C[C@@H]2Oc3c(NC(=O)Nc4cccc5ccccc45)cccc3C(=O)N([C@@H](C)CO)C[C@H]2C)cc1`, for which the inhibition was 33.8%.

On to `COC(=O)c1ccc(C(=O)OC)c(NC(=O)COc2ccc(C)cc2)c1`, for which the inhibition is 13.3%.

Turning to `O=C(CCn1cnc2ccccc2c1=O)Nc1cccc(C(F)(F)F)c1`, the inhibition is -23.9%.

With `CC(=O)Nc1ccc(NC(=O)COc2ccccc2C(=O)Nc2cccc(Cl)c2Cl)cc1`, the inhibition is -3.66%.

`O=C1Cc2ccc(F)cc2CC1C1=Cc2ccc(F)cc2CC1` (stereo not given): the inhibition was 114% (active).

In the case of `C[C@H]1CN([C@@H](C)CO)C(=O)c2cccc(NS(=O)(=O)c3cn(C)cn3)c2O[C@@H]1CN(C)C(=O)Nc1ccc(F)cc1`, the inhibition is 7.11%.

Regarding `Cc1noc(C)c1S(=O)(=O)Nc1ccc2c(c1)CC(=O)N([C@H](C)CO)C[C@H](C)[C@H](CN(C)S(=O)(=O)c1cn(C)cn1)O2`, the inhibition is -3.68%.

In the case of `COC(=O)c1c(NC(=O)c2cc(-c3ccccn3)nc3c(C)cc(C)cc23)sc(C)c1C`, the inhibition is 19.6%.

Consider `O=C(CSc1nnc(-c2ccncc2)n1-c1ccc(Cl)cc1)Nc1ccc(C(=O)O)cc1`, for which the inhibition is -34.2%.

As to `C[C@@H]1CN([C@@H](C)CO)C(=O)c2cc(NS(=O)(=O)c3ccccc3)ccc2O[C@H]1CN(C)CC1CC1`, the inhibition was -13.4%.

Turning to `COC(=O)c1c(C)n(CCNc2ccc([N+](=O)[O-])cc2)c2ccc(O)cc12`, the inhibition was 32.6%.

Turning to `COC(=O)c1cc(OC)c(OC)cc1NC(=O)COc1ccccc1Cl`, the inhibition was -12.9%.

For `Cc1cccc(NC(=O)CSc2nnc(-c3ccccc3)n2C2CCCCC2)c1C`, the inhibition was 22.3%.

Take `CC1(C)CC[C@]2(C(=O)O)CC[C@]3(C)C(=CCC4[C@@]5(C)CC[C@H](OC6O[C@H](CO)[C@@H](O)[C@H](O[C@@H]7O[C@H](CO)[C@@H](O)[C@H](O)[C@H]7O)[C@H]6O)C(C)(C)C5CC[C@]43C)[C@@H]2C1` (stereo not given in full): the inhibition is 119% (active).

Regarding `COc1ccc(NC(=O)Nc2ccc3c(c2)C(=O)N([C@H](C)CO)C[C@H](C)[C@@H](CN(C)C(=O)Nc2ccc4c(c2)OCO4)O3)cc1`, the inhibition was 14.3%.

In the case of `COc1ccc(C[C@H]2COC(=O)[C@@H]2Cc2ccc(O[C@@H]3O[C@H](CO)[C@@H](O)[C@H](O)[C@H]3O)c(OC)c2)cc1OC`, the inhibition was 88.7% (active).

`Cc1ccnc(N)c1`: the inhibition is 6.37%.

As to `C[C@@H]1CN([C@H](C)CO)C(=O)c2cc(NC(=O)CCCCCC(=O)Nc3ccccc3N)ccc2O[C@@H]1CN(C)S(=O)(=O)c1ccc(Cl)cc1`, the inhibition was 53.5%.

For the compound `CC(=O)c1cccc(NC(=O)C(C)N(c2ccc(C)cc2)S(C)(=O)=O)c1` (stereo not given), the inhibition is 14.6%.

As to `OC(c1nc2ccccc2[nH]1)C(O)C(O)C(O)c1nc2ccccc2[nH]1` (stereo not given), the inhibition is -2.04%.

Turning to `C[C@@H]1CN([C@H](C)CO)C(=O)Cc2cc(NS(=O)(=O)c3cccs3)ccc2O[C@@H]1CN(C)Cc1ccc(C(=O)O)cc1`, the inhibition was -19.7%.

On to `C[C@H](CO)N1C[C@H](C)[C@H](CN(C)S(=O)(=O)c2ccc(Cl)cc2)Oc2ccc(NC(=O)C3CCCCC3)cc2C1=O`, for which the inhibition was 7.26%.

`O=C(Nc1ccccc1)C(=S)Nc1ccccc1`: the inhibition was 38.4%.

Turning to `O=C1CC(c2ccccc2)C(=O)N1c1ccc(F)cc1` (stereo not given), the inhibition is 22.5%.

With `C=CC1(C)C=C2CCC3C(C)(C)C(O[C@@H]4O[C@@H](CO)[C@H](O)[C@H]4O)CCC3(C)C2CC1O[C@@H]1O[C@H](C)[C@@H](OC)[C@H](O)[C@H]1O` (stereo not given in full), the inhibition is 14%.

`O=C(Nc1ccccc1)Nc1ccc(C2SCCS2)cc1`: the inhibition was 89.9% (active).

For `C[C@@H]1CN([C@@H](C)CO)C(=O)c2cccc(NC(=O)C3CC3)c2O[C@@H]1CN(C)Cc1ccccc1`, the inhibition is 4.47%.

Regarding `C[C@H]1CN([C@@H](C)CO)C(=O)Cc2cc(NC(=O)Cc3cn(C)c4ccccc34)ccc2O[C@@H]1CN(C)Cc1ccccc1`, the inhibition was 32.3%.

Regarding `CCC(Oc1cccc(NC(=O)c2ccccc2[N+](=O)[O-])c1)C(=O)c1ccccc1` (stereo not given), the inhibition is 2.87%.

In the case of `CCCN(Cc1cc2cccc(C)c2[nH]c1=O)S(C)(=O)=O`, the inhibition is 10.7%.

Turning to `COc1ccc(CNC(=O)c2c(C)oc3c2cc(OC(C)=O)c2ccccc23)cc1`, the inhibition was 43%.

With `C[C@H]1CN([C@@H](C)CO)C(=O)c2cccc(NC(=O)Nc3ccc(C(F)(F)F)cc3)c2O[C@H]1CN(C)S(=O)(=O)c1ccccc1`, the inhibition was 54.4%.

With `COc1ccc(S(=O)(=O)N(C)C[C@@H]2Oc3ccc(NC(=O)Cc4cn(C)c5ccccc45)cc3C(=O)N([C@H](C)CO)C[C@H]2C)cc1`, the inhibition was 3.23%.

On to `COc1ccc(CN(C)C[C@H]2Oc3ccc(NC(=O)Cc4ccccc4)cc3CC(=O)N([C@@H](C)CO)C[C@@H]2C)cc1`, for which the inhibition is 22.8%.

`CC(C)NC(=O)N(C)C[C@@H]1Oc2ccc(NS(=O)(=O)c3cn(C)cn3)cc2C(=O)N([C@@H](C)CO)C[C@@H]1C`: the inhibition was 18.9%.

For the compound `COc1ccc(N(C(C)C(=O)Nc2cccc(Br)c2)S(C)(=O)=O)cc1` (stereo not given), the inhibition was -13.9%.

As for `N#Cc1c(SCC(=O)Nc2ccc(F)cc2Cl)nc2c(c1C(F)(F)F)CCCCC2`, the inhibition was 24.5%.

For `COc1ccc(CN(C)C[C@H]2Oc3c(NC(=O)Nc4ccccc4)cccc3C(=O)N([C@@H](C)CO)C[C@@H]2C)cc1`, the inhibition is 56.6%.

As for `C[C@H](CO)N1C[C@H](C)[C@H](CN(C)C(=O)Nc2ccc(C(F)(F)F)cc2)Oc2ccc(NS(C)(=O)=O)cc2CC1=O`, the inhibition was -2.28%.

`Cn1c(=O)c2c(nc(SCC(=O)O)n2Cc2ccc(F)cc2)n(C)c1=O`: the inhibition was 17.9%.

As to `C[C@@H]1CN([C@H](C)CO)C(=O)c2cccc(NC(=O)c3cnccn3)c2O[C@@H]1CN(C)Cc1ccc(C(=O)Nc2ccccc2N)cc1`, the inhibition was 126% (active).

As to `CC(=O)Nc1ccc(NC(=O)CC2C(=O)Nc3ccccc3N2C(C)=O)cc1` (stereo not given), the inhibition was -5.07%.

As to `CCOc1ccc(NC(=O)C2CC(=O)n3c(nc4ccccc43)N2)cc1` (stereo not given), the inhibition is 2.2%.
